Results filed as inconclusive are left out. Active and inactive are the calls of the source. Unless noted, no stated cut-off is given here; in the data, active means inhibition above about 80%; inactive means the rest.

This note sets out measurements from PubChem BioAssay.

A short description of assay [1]: viability loss in pontine glioma line – cell-based, SU-DIPG-XVII, MIPE5.0, CellTiter-Glo, qHTS, dose response (AID 1347060; cut-off not given, nearly all actives have AC50 up to about 26 µM;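 on AC50: cells exposed to compound for 48 hours before viability readout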). As to conditions: CellTiter-Glo ATP luminescence.
The nature of assay [2]: viability loss in pontine glioma line – cell-based, SU-DIPG-XIII, MIPE4.0, CellTiter-Glo, qHTS, dose response (AID 1347061; cut-off not given, nearly all actives have AC50 up to about 37 µM;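 further: cells exposed to compound for 48 hours before readout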). As to conditions: CellTiter-Glo ATP luminescence.
The nature of assay [3]: viability loss in pontine glioma line – cell-based, JHH-DIPG-1, MIPE4.0, CellTiter-Glo, qHTS, dose response (AID 1347062; cut-off not given, nearly all actives have AC50 up to about 27 µM;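 on AC50: cells exposed to compound for two days before readout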). Particulars: JHH-DIPG-1 viability, CellTiter-Glo ATP luminescence.
The nature of assay [4]: viability loss in pontine glioma line – cell-based, SU-DIPG-XXV, MIPE5.0, CellTiter-Glo, qHTS, dose response (AID 1347065; cut-off not given, nearly all actives have AC50 up to about 26 µM;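 further: cells exposed to compound for 48 hours before ATP readout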). As to conditions: CellTiter-Glo ATP luminescence.
The nature of assay [5]: JHH-DIPG-1 glioma cell viability, MIPE5.0 library, CellTiter-Glo luminescence, qHTS (AID 1347067; cut-off not given, nearly all actives have AC50 up to about 26 µM;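 further: cells exposed to compound for 48 hours before readout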). As to conditions: JHH-DIPG-1 glioma viability, CellTiter-Glo ATP luminescence.
Assay [6] in a line: growth inhibition of DIPG cells – cell-based, MIPE5.0 library, qHTS (AID 1347068; cut-off not given, nearly all actives have IC50 up to about 30 µM). Particulars: SU-DIPG-XXV viability.
The nature of assay [7]: compounds altering circadian rhythm period length – cell-based, LOPAC library, luminescence reporter (AID 2774; call rule not given here;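 further: values are relative to mean of DMSO wells on each plate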). Particulars: circadian reporter cells, at 7 µM, actives lie on both sides.
The subject of assay [8] is Hepatitis C virus NS3 helicase. Kind of assay: blockers of NS3h binding to ssDNA – biochemical, fluorescence polarization, LOPAC1280 library, primary screen (AID 687035; in the data active means inhibition above about 37%). As to conditions: Purified HCV NS3 helicase, Cy5-dT15 ssDNA binding fluorescence polarization; stronger effect = higher value; concentration not given here.
Assay [9] can be described thus: compounds altering Cy5-DNA-NS3h complex signal – biochemical, LOPAC1280, artefact control for HCV NS3 helicase inhibitor project (AID 687037; call rule not given here). Particulars: Cy5-DNA-NS3h complex fluorescence interference counterscreen.
Assay [10] in a line: blockers of cellular phospholipid synthesis – cell-based, LOPAC library, screen 4, primary screen (AID 1347384; call rule not given here). Particulars: animal cells, phospholipid biosynthesis inhibition screen; at 10 µM.
The nature of assay [11]: growth inhibition, single agent or in combination, cell-based, chromothripsis tumors, cisplatin or BGB combos (AID 1671449).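 Further: cells exposed for 96 hours; 0% = vehicle DMSO and 100% = killing by high DMSO.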 As to conditions: LFS_MB_P medulloblastoma cells.
Assay [12] can be described thus: growth inhibition, single agent and combos, cell-based, chromothripsis tumors, cisplatin or BGB combos (AID 1671450).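 Further: cells exposed to compound for four days; 0% = vehicle DMSO and 100% = cell killing by high DMSO.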 Particulars: HDN33 neuroblastoma cells, stronger effect = higher value.
The nature of assay [13]: growth inhibition, single agents and combos, LFS_MB_1R, cell-based, cisplatin or BGB combos, synergistic combos for chromothripsis tumors (AID 1671452).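 Further: cells exposed for 96 hours before readout.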 Particulars: LFS_MB_1R medulloblastoma cells, stronger effect = higher value.
A short description of assay [14]: growth inhibition, single agents and combos, HTB85, cell-based, BGB or cisplatin IC20 combos, synergistic combos for chromothripsis tumors (AID 1671453).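 Further: cells exposed for 96 hours before readout; 0% = vehicle DMSO and 100% = high DMSO killing control.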 Particulars: HTB85 osteosarcoma cells, drug combinations, stronger effect = higher value.
The nature of assay [15]: growth inhibition, MDA-MB-436, cell-based, BGB or cisplatin combos, synergistic combos for chromothripsis tumors (AID 1671458; call rule not given here;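 further: cells exposed for 96 hours; 0% = vehicle DMSO and 100% = killing by high DMSO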). Particulars: MDA-MB-436 breast carcinoma growth inhibition, drug combinations, stronger effect = higher value.
The nature of assay [16]: BT084 cell growth, single and combined drugs, ICGC_MB145, cisplatin and BGB IC40 combos (AID 1671461).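 Further: cells exposed to drugs for 96 hours; 0% = vehicle DMSO and 100% = high DMSO full killing control.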 Particulars: BT084 medulloblastoma cells, drug combinations, stronger effect = higher value.
The nature of assay [17]: RCMB18 cell growth, single agent and combined, cisplatin and BGB IC40 combos (AID 1671462).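 Further: cells exposed to compound for four days.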 As to conditions: RCMB18 medulloblastoma cells, stronger effect = higher value.
Assay [18] in a line: CRL1545 cell growth, single agent and combined, cisplatin and BGB IC20 combos (AID 1671464).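 Further: cells exposed to compound for 96 hours before readout; 0% = vehicle DMSO and 100% = high DMSO killing control.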 As to conditions: CRL1545 osteosarcoma cells, stronger effect = higher value.
The nature of assay [19]: GFP-Q80 aggregate reduction, neuronal-like cells, cell-based, NGF-treated PC12, GFPQ80 (AID 1614).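 Further: lower means fewer inclusions and 0 means no inclusions at all.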 Particulars: PC12 NGF-treated GFP-polyQ80 inclusion reduction.
A short description of assay [20]: growth inhibition of DIPG cells – cell-based, MIPE4.0 library, CellTiter-Glo luminescence, qHTS (AID 1347066; cut-off not given, nearly all actives have AC50 up to about 30 µM;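 further: cells exposed to compound for 48 hours before readout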). Particulars: SU-DIPG-VI viability, CellTiter-Glo ATP luminescence.
[21] abbreviates: at 0.5 µM, stronger effect = higher value.
[22] abbreviates: measured here: combination with BGB IC20, at 0.005 µM.
Where [23] appears, read: measured here: combination with BGB IC40, at 0.005 µM.
Setting [24] is: measured here: combination with BGB IC40, at 0.05 µM.
Where [25] appears, read: measured here: combination with cisplatin, at 0.5 µM, stronger effect = higher value.
[26] abbreviates: measured here: combination with cisplatin, at 5 µM, stronger effect = higher value.
The mark [27] stands for this setting: measured here: with BGB IC20 combination, at 0.5 µM.
[28] abbreviates: measured here: with cisplatin IC20 combination, at 0.5 µM.
[29] abbreviates: measured here: combination with cisplatin, at 0.5 µM.
[30] abbreviates: measured here: combination with cisplatin, at 5 µM.
The mark [31] stands for this setting: measured here: with BGB IC20, at 0.5 µM.
Where [32] appears, read: measured here: with BGB IC20, at 5 µM.
The mark [33] stands for this setting: measured here: with cisplatin IC20, at 0.5 µM.
Setting [34] is: measured here: with cisplatin IC20, at 5 µM.
Setting [35] is: measured here: BGB combination, at 0.5 µM.
Setting [36] is: measured here: BGB combination, at 5 µM.
The mark [37] stands for this setting: measured here: cisplatin combination, at 0.5 µM.
[38] abbreviates: measured here: cisplatin combination, at 5 µM.
Setting [39] is: cisplatin combination, at 0.5 µM.
Where [40] appears, read: measured here: BGB IC40 combination 0.05 uM, at 0.05 µM.
Setting [41] is: measured here: BGB IC40 combination, at 0.05 µM.

Consider `CCOC(=O)[C@H](CCc1ccccc1)N[C@H]1CCc2ccccc2N(CC(=O)O)C1=O`, for which the outcome in [1], in [4], in assay [5] and in [6] was inactive. Besides, the figures for the concentration at half-maximal activity (AC50) in assay [2] and in assay [3] were 20.9 µM (active) and 16.6 µM (active), respectively.

As for `CCN(CC)CCCC(C)Nc1c2ccc(Cl)cc2nc2ccc(OC)cc12` (stereo not given), the period change in assay [7] is 0.21 h (inactive). For the same molecule, the inhibition in assay [8] is 1% (inactive); in assay [11] (setting [21]) it was -9.53% (inactive); in assay [11] (setting [22]), 13.9%; in [11] (setting [23]), 18.9%; in [11] (setting [24]), 6.94%; in assay [11] (setting [25]), -29.9%. Further, the inhibition in [11] (setting [26]) is 113%; in assay [12] (BGB combo, at 5 µM), 99.8%; in assay [12] (at 0.5 µM) it was -12.9% (inactive); in [12] (cisplatin combo, at 5 µM), 99.8%; in [12] (setting [27]) it was -9.01%; in assay [12] (setting [28]), -29.7%. For the same molecule, the inhibition was 99.8% in assay [12] (single agent, at 5 µM); 3.87% (inactive) in assay [13] (at 0.5 µM); -25.2% in assay [13] (setting [24]); 4.45% in assay [13] (setting [29]); 100% in [13] (setting [30]); -23.3% (inactive) in assay [14] (at 0.5 µM). For the same molecule, the inhibition in assay [14] (setting [31]) was -27.3%; in assay [14] (setting [32]), 99.8%; in assay [14] (setting [33]), -38%; in assay [14] (setting [34]) it was 99.9%; in [14] (single agent, at 5 µM), 99.9%; in [15] (at 0.5 µM) it was 4.39% (inactive). Further, the inhibition is -0.472% in assay [15] (setting [35]); 95.8% in [15] (setting [36]); -17.3% in [15] (setting [37]); 98% in assay [15] (setting [38]); 1.42% (inactive) in assay [16] (at 0.5 µM); -5.45% in assay [16] (setting [39]). The inhibition is 99.5% in [16] (cisplatin combination, at 5 µM); -3.72% in assay [16] (setting [40]); 105% in assay [16] (single agent, at 5 µM); -4.03% (inactive) in assay [17] (at 0.5 µM); 92.9% in [17] (cisplatin combo, at 5 µM); -9.76% in assay [17] (setting [41]). Besides, the inhibition in assay [17] (setting [29]) was -29.6%; in assay [17] (single agent, at 5 µM), 73.4%; in [18] (at 0.5 µM), 9.17% (inactive); in assay [18] (setting [27]), -5.37%; in assay [18] (setting [28]) it was 14.5%; in assay [18] (single agent, at 0.05 µM), -8.93%. Moreover, in [18] (single agent, at 5 µM), the inhibition amounted to 99.9%. For the same molecule, the fluorescence ratio (interference) in [9] is 1 (inactive). Besides, the AC50 is 8.33 µM (active) in [1], 11.8 µM (active) in assay [4] and 11.8 µM (active) in assay [5]. The outcome in assay [10] was inactive.

With `NNC(=O)c1ccncc1`, the inclusion score in [19] was 2. Further, the outcome in [1], in [2], in [3], in assay [4], in assay [20] and in [5] was inactive. In addition, the outcome in [6] was inactive.

In the case of `CC1=C(/C=C/C(C)=C/C=C/C(C)=C/C(=O)O)C(C)(C)CCC1`, the period change in assay [7] was 0.355 h (inactive). Further, the inhibition in assay [8] is -1% (inactive). Also, the fluorescence ratio (interference) in assay [9] was 0.9 (inactive). The result in [3], in assay [5], in assay [6] and in [10] was inactive.

With `CC(=O)OCC(CCn1cnc2cnc(N)nc21)COC(C)=O`, the call in assay [1], in assay [2], in assay [3], in assay [4], in assay [20] and in assay [5] was inactive. Besides, the result in assay [6] and in assay [10] was inactive. Besides, the inhibition in [11] (setting [21]) is -15.4% (inactive); in assay [11] (setting [22]), -4.33%; in [11] (setting [23]) it was -16.3%; in assay [11] (setting [24]), -21.9%; in [11] (setting [25]) it was -33%; in assay [11] (setting [26]), -20.4%. Moreover, the inhibition in assay [12] (BGB combo, at 5 µM) is -6.25%; in assay [12] (at 0.5 µM), -3.67% (inactive); in assay [12] (cisplatin combo, at 5 µM) it was 8.87%; in [12] (setting [27]), -10.2%; in assay [12] (setting [28]) it was 4.72%; in [12] (single agent, at 5 µM), -14.6%. Further, the inhibition was -6.39% (inactive) in assay [13] (at 0.5 µM); -41.8% in assay [13] (setting [24]); -15.8% in [13] (setting [29]); -6.32% in assay [13] (setting [30]); -2.55% (inactive) in [14] (at 0.5 µM); -18% in assay [14] (setting [31]). The inhibition was -24.7% in assay [14] (setting [32]); 0.506% in assay [14] (setting [33]); -48.5% in [14] (setting [34]); -10% in [14] (single agent, at 5 µM); -18.3% (inactive) in assay [15] (at 0.5 µM); -5.73% in assay [15] (setting [35]). Further, the inhibition was -13.3% in assay [15] (setting [36]); -45.7% in assay [15] (setting [37]); -24.3% in assay [15] (setting [38]); -39.8% (inactive) in assay [16] (at 0.5 µM); -22.3% in assay [16] (setting [39]); -19.5% in assay [16] (cisplatin combination, at 5 µM). Moreover, the inhibition is -14.8% in assay [16] (setting [40]); -21.3% in [16] (single agent, at 5 µM); -15.5% (inactive) in assay [17] (at 0.5 µM); -24.5% in assay [17] (cisplatin combo, at 5 µM); -9.28% in [17] (setting [41]); 3.82% in assay [17] (setting [29]). Further, the inhibition in [17] (single agent, at 5 µM) is -35%; in [18] (at 0.5 µM), -2.74% (inactive); in assay [18] (setting [27]), 4.75%; in assay [18] (setting [28]), -8.9%; in assay [18] (single agent, at 0.05 µM) it was -17%; in assay [18] (single agent, at 5 µM), 5.18%.
